High-throughput results from PubChem BioAssay.
D1 ag: agonists of human D1 dopamine receptor; actives 1% (n = 360,000); activation, % at 2 µM; HEK293 T-REx D1 cells, calcium flux, agonist mode; P21728
Target sequence (P21728 whole entry, looked up): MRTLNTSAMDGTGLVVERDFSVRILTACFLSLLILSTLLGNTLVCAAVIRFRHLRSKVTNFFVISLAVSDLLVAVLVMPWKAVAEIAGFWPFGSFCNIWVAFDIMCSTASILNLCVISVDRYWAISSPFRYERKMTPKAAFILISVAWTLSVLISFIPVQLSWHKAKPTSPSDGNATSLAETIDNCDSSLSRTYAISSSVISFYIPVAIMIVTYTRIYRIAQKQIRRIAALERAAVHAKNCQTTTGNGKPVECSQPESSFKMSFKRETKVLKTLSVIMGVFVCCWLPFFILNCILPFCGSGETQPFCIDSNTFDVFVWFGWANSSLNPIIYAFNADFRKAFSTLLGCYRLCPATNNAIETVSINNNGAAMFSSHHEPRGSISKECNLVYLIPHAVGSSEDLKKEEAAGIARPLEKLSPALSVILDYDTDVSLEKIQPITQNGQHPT
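Inducible HEK293 T-REx D1 cells, force-coupled to calcium signalling, were plated at 4000 cells/well with tetracycline and held overnight at 30 C. After no-wash calcium dye loading, compound-evoked calcium rise over 180 s flagged agonists.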
D1 antagonist: human D1 dopamine receptor antagonism | HEK293 TREx D1 cells, calcium flux, dopamine EC80; stronger effect = lower value | activity change, negative = inhibition, % at 10 µM | actives 3.2% (n = 360,000) | AID 504652; in the data active = activity change below about -30%
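Allosteric or orthosteric antagonism assessed as attenuation of the calcium response to EC80 dopamine, added 180 s after compound, in induced HEK293 Trex D1 cells loaded with no-wash calcium dye.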
TRHR ag: activates the human TRH receptor; P34981; actives 0.18% (n = 360,000); activation, % at 2 µM; AID 493084; TRHR cells, calcium flux fluo-8, FDSS agonist mode
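Steps: seed TRHR cells overnight; add fluo-8 no-wash Ca dye, RT 30 min–1.5 h; record 10 s baseline; pin-transfer compounds; monitor fluorescence 1 cycle/s for the agonist window. Calcium increases flag candidate agonists.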
TRHR enhancer: allosterically enhances the human TRH receptor | actives 0.66% (n = 360,000) | enhancement, % at 2 µM | TRHR cells, fluo-8 calcium fluorescence, EC20 TRH enhancement | AID 493056 | P34981; in the data active = enhancement above about 30%
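TRHR-expressing cells loaded with fluo-8 calcium dye were read kinetically (ex 480/em 530) during compound addition, then stimulated with an EC20 of TRH (10 nM final). Enhancement of the Gq-mediated intracellular calcium response was scored.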
D1 potentiator: human D1 dopamine receptor positive modulation | P21728 | actives 0.036% (n = 360,000) | HEK293 TREx D1 cells, calcium flux, dopamine EC20 potentiation | potentiation, % at 10 µM; in the data active = potentiation above about 30%
Large screens that a line does not name were inactive; ! = not confirmed by another sample. The list is not random: actives were taken first. Their share in the collection is about 4.6%. Rule as the data show it, unless noted: active = activation above about 30%; inactive = the rest.

COc1cccc(CC(=O)N2CCN(c3ccccc3[N+](=O)[O-])CC2)c1	D1 antagonist -39.8
COc1ccc(N2CCN(C(C)C(=O)N3CCCC3)CC2)cc1 (stereo not given)	none
COc1ccc(-c2nc(CCNC(=O)c3cc(OC)c(OC)c(OC)c3)cs2)cc1	none
COc1ccc(C2NC(=O)c3c(sc4c3CCN(C)C4)N2)cc1O (stereo not given)	none
Cc1nc(-n2[nH]c3c(c2=O)CCCC3)[nH]c(=O)c1Cc1ccccc1	D1 ag 61
COc1ccc(C=O)cc1COc1ccccc1F	none
O=C(/C=C/c1cccc([N+](=O)[O-])c1)c1cccs1	none
O=c1c2ccccc2nnn1Cc1ccc(F)cc1	none
COc1cc(OC)cc(C(=O)NC(=S)Nc2ccc(N3CCCC3)cc2)c1	D1 antagonist -34.9
Cc1ccc(S(=O)(=O)N2CCN(Cc3cc(=O)n4nc(-c5ccccc5Cl)sc4n3)CC2)cc1	none
COc1cc2[nH]c(=S)n(C3CC3)c(=O)c2cc1OC	D1 antagonist -31
CCc1cc2c(cc3c(=O)n(CC(=O)NC4CCC(C)CC4)nc(CC)n32)s1 (stereo not given)	none
Cc1nn(-c2c(Cl)cc(Cl)cc2Cl)c(=O)c2ccccc12	D1 ag 74
O=C(Cc1nnc(-c2cc3ccccc3[nH]2)s1)Nc1cc(C(F)(F)F)ccc1Cl	D1 antagonist -34!
C=CCN(c1ccccc1)S(=O)(=O)c1cccc(C(=O)Nc2nnc(SCC)s2)c1	D1 antagonist -85.4
COc1ccc(C)cc1NC(=O)Cn1c(=O)nc(-c2ccccc2F)c2cc(Cl)ccc21	none
Cc1ccccc1NC(=O)c1sc2nc(N3CCOCC3)c3c(c2c1N)CC(C)(C)OC3	none
O=C(Nc1ncccc1Cl)C1COc2ccccc2O1 (stereo not given)	D1 ag 47
Cc1ccc(C(=O)C(C)OC(=O)CNC(=O)c2ccc(Br)o2)cc1 (stereo not given)	none
Cn1c(SCc2ccc(F)cc2)nc2ccc(C(=O)NCc3ccc(F)cc3)cc21	D1 antagonist -32
COc1cccc(/C=C(\CC(=O)O)c2nc3ccccc3s2)c1	TRHR enhancer 34.3
Cc1ccc(C)c(N2CCN(C(=O)c3cccc(-n4c(C)nc5cccnc54)c3)CC2)c1	none
CC(C)Cn1c(SCc2cccc(F)c2)nc2ccsc2c1=O	none
O=C(NCc1ccc(F)cc1)c1nnc(Cc2cccc(F)c2)o1	none
CCCCc1nn2c(=O)cc(COC(=O)CNC(=O)COc3ccc(C)cc3)nc2s1	none
COc1ccc(-n2nc(C(=O)NCC(=O)NCC3COc4ccccc4O3)c3ccccc3c2=O)c(OC)c1 (stereo not given)	TRHR enhancer 33.2
COc1ccc(-c2nnc(-c3cccnc3)o2)cc1OC	none
Cc1nc(N2CCc3ccccc3C2)[nH]c(=O)c1Cc1ccccc1	D1 antagonist -44
CC(C)N1CCN(Cc2ccncc2)CC1CCO (stereo not given)	none
Cc1ccc(Cn2nc(C)c(NC(=O)c3cc(C)no3)c2C)cc1	D1 antagonist -78 (no result: D1 potentiator)
COc1ccc(NC(=O)CCNS(=O)(=O)c2cccc3nsnc23)cc1Cl	none
CCN1CCc2c(sc(NC(=O)c3ccc(S(=O)(=O)N4CCCC4)cc3)c2C(=O)NC)C1	none
COc1ccc(/C=N/n2c(-c3cc(C)[nH]n3)n[nH]c2=S)cc1	none
CCOC(=O)c1c(C)[nH]c(C)c1S(=O)(=O)N1CCC(C(=O)Nc2ccccc2CC)CC1	D1 antagonist -37
O=C(NC1CC1)c1cc2c(s1)-c1ccccc1OC2	D1 antagonist -46
CCOc1ccccc1/C=N/NC(=O)Cc1csc(Nc2cccc(C(F)(F)F)c2)n1	none
COc1ccc(NC(=O)C2=C(C)Nc3ncnn3C2c2ccc(O)cc2)cc1 (stereo not given)	none
Cc1ccccc1NC(=O)Cn1c(=O)n(CCC(=O)N2CCc3ccccc3C2)c(=O)c2ccccc21	none
Cc1cc(NC(=O)Cn2c(=O)nc(-c3ccccc3F)c3cc(Cl)ccc32)ccc1Br	none
Cc1ccc(C(=O)N[C@@H](C)CN2C3=NC[C@H](C)N3C[C@H]2Cc2ccc(O)cc2)cc1Br	D1 antagonist -65
